The values below come from PubChem BioAssay (NCI).

This is part of a sample that, as a whole, favours compounds with a hit. Of some 83,000 tested, about 20% had one in any assay.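 Single-concentration screen, 48 h exposure, 96-well plates. Endpoint: percent growth. Below 10 = active.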 A number with no mark means an inactive call. Active and inactive are the calls of the source.

Among the test systems are RPMI-8226 leukemia; OVCAR-8 ovarian; OVCAR-5 ovarian; OVCAR-4 ovarian; SK-OV-3 ovarian; IGROV1 ovarian; OVCAR-3 ovarian; HS 578T breast; NCI/ADR-RES ovarian; T-47D breast; BT-549 breast; MDA-MB-435 melanoma; SW-620 colon; MCF7 breast; HCT-116 colon; HCC-2998 colon; KM12 colon; MDA-MB-468 breast; SR leukemia.
Holding throughout (experiment): NCI-60 one-dose screen, 48 h (100 = growth as untreated, 0 = no growth, -100 = all killed)
Conditions in all cases: 10 µM

For the compound `COC(=O)C(Cc1ccc(O)c(O)c1)NC(=O)C(CSC/C=C(\C)CCCC(C)CCCC(C)CCCC(C)C)NC(C)=O` (centres undefined), the growth in the assay with RPMI-8226 leukemia was -5.06% (active); in the assay with OVCAR-8 ovarian, 10.8%; in the assay with OVCAR-5 ovarian, 28%; in the assay with OVCAR-4 ovarian, 19.7%; in the assay with SK-OV-3 ovarian it was 41.7%; in the assay with IGROV1 ovarian, 17.4%. Further, the growth is 34.8% in the assay on OVCAR-3 ovarian; 25.5% in the assay on HS 578T breast; 73.8% in the assay with NCI/ADR-RES ovarian; -0.796% (active) in the assay on T-47D breast; 23.3% with BT-549 breast; 30% with MDA-MB-435 melanoma. For the same compound, the growth in the assay with SW-620 colon was 19.8%; with MCF7 breast, 24.4%; in the assay with HCT-116 colon it was 21.2%; in the assay with HCC-2998 colon, 19.3%; with KM12 colon it was 16.4%; in the assay with MDA-MB-468 breast it was 6.4% (active).
Turning to `CN1CCN(c2ccc(Nc3nc(NCCNC(=O)c4ccc(C(F)(F)F)cc4)c4sccc4n3)cc2)CC1`, the growth in the assay with RPMI-8226 leukemia was -40.1% (active); in the assay on OVCAR-8 ovarian, 21%; in the assay with OVCAR-5 ovarian it was 42.3%; in the assay on OVCAR-4 ovarian, -33.2% (active); with SK-OV-3 ovarian it was 77%; with IGROV1 ovarian, 65%. The growth is 27.8% with OVCAR-3 ovarian; -8.08% (active) with HS 578T breast; 38.5% with NCI/ADR-RES ovarian; -6.48% (active) with T-47D breast; -13.9% (active) with BT-549 breast; -95.2% (active) in the assay with MDA-MB-435 melanoma. Besides, the growth in the assay with SW-620 colon was 4.68% (active); in the assay with MCF7 breast, -44.4% (active); in the assay on HCT-116 colon, 15.2%; in the assay with HCC-2998 colon it was -22.5% (active); in the assay on KM12 colon, 31.4%.
Take `CSc1nc(-c2cccc(C)c2)c2cc(-c3ccccc3)n(C)c2n1`: the growth in the assay on SR leukemia was 11.7%; in the assay on OVCAR-8 ovarian it was 25.2%; with OVCAR-5 ovarian, 49.6%; in the assay on OVCAR-4 ovarian, 31.5%; in the assay on SK-OV-3 ovarian, 69%; with IGROV1 ovarian it was 34.3%. In addition, the growth with OVCAR-3 ovarian is -32.4% (active); in the assay with HS 578T breast it was 9.16% (active); in the assay with NCI/ADR-RES ovarian, -19.6% (active); in the assay with T-47D breast, 1.02% (active); in the assay with BT-549 breast, -5.93% (active); in the assay with MDA-MB-435 melanoma, -39.3% (active). Also, the growth is 20.3% in the assay with SW-620 colon; 5.57% (active) with MCF7 breast; 13.5% with HCT-116 colon; 39.4% in the assay on HCC-2998 colon; 6.5% (active) in the assay on KM12 colon; -29.2% (active) in the assay on MDA-MB-468 breast.
For `CC(=O)Nc1ccc(-c2cn(-c3cccc(C(=O)Nc4cc(C(F)(F)F)cc(C(F)(F)F)c4)c3)nn2)cn1`, the growth is -43.7% (active) in the assay on RPMI-8226 leukemia; -32.8% (active) in the assay on OVCAR-8 ovarian; -10.6% (active) with OVCAR-5 ovarian; -24.6% (active) in the assay with OVCAR-4 ovarian; -21.1% (active) in the assay with SK-OV-3 ovarian; -38.4% (active) in the assay on IGROV1 ovarian. Further, the growth was -30.9% (active) in the assay with OVCAR-3 ovarian; -9.63% (active) in the assay on HS 578T breast; 1.76% (active) in the assay on NCI/ADR-RES ovarian; 33.9% with T-47D breast; -39.6% (active) in the assay on BT-549 breast; -34.3% (active) in the assay on MDA-MB-435 melanoma. For the same compound, the growth in the assay on SW-620 colon was -31.5% (active); in the assay with MCF7 breast, -25% (active); with HCT-116 colon it was 10.6%; in the assay with HCC-2998 colon, -62.1% (active); in the assay on KM12 colon, -27.6% (active); in the assay with MDA-MB-468 breast, -46.5% (active).
Regarding `CC1(c2ccccc2)NC(=O)N(CC(=O)Nc2ccc(C(=O)/C=C/c3ccc(Cl)cc3)cc2)C1=O` (centres undefined), the growth is -13.3% (active) in the assay with SR leukemia; 17.7% with OVCAR-8 ovarian; 34.5% with OVCAR-5 ovarian; 24.8% with OVCAR-4 ovarian; 66% in the assay on SK-OV-3 ovarian; -19.8% (active) in the assay on IGROV1 ovarian. For the same compound, the growth in the assay with OVCAR-3 ovarian is -69.9% (active); with HS 578T breast, 48.9%; in the assay with NCI/ADR-RES ovarian, 48.9%; in the assay on T-47D breast, 10.4%; with BT-549 breast it was 1.57% (active); in the assay on MDA-MB-435 melanoma it was -76.4% (active). In addition, the growth in the assay on SW-620 colon is -58.9% (active); in the assay on MCF7 breast it was -66.6% (active); with HCT-116 colon, -69.1% (active); with HCC-2998 colon it was -99.1% (active); in the assay with KM12 colon, -81.4% (active); in the assay on MDA-MB-468 breast it was -9.47% (active).
On to `COc1ccccc1[C@H]1C(C(=O)c2ccc(Cl)cc2)C2(N[C@@H]1c1ccccc1)C(=O)Nc1ccc(Cl)cc12` (some centres undefined), for which the growth in the assay with RPMI-8226 leukemia is 6.41% (active); in the assay with OVCAR-8 ovarian it was 12.2%; with OVCAR-5 ovarian it was -8.45% (active); in the assay with OVCAR-4 ovarian, 24%; with SK-OV-3 ovarian, 28.8%; in the assay on IGROV1 ovarian it was 22.1%. Also, the growth is 3.66% (active) in the assay with OVCAR-3 ovarian; -2.19% (active) with HS 578T breast; -65.5% (active) in the assay with NCI/ADR-RES ovarian; 5.84% (active) in the assay with T-47D breast; -1.27% (active) in the assay with BT-549 breast; -44.4% (active) with MDA-MB-435 melanoma. The growth was 6.3% (active) in the assay on SW-620 colon, -4.87% (active) in the assay with MCF7 breast, 10.1% in the assay on HCT-116 colon and -18.8% (active) in the assay with HCC-2998 colon.
Consider `O=C1NC(=NC23CC4CC(CC(C4)C2)C3)N/C1=C\c1ccc2ncoc2c1`, for which the growth with RPMI-8226 leukemia was -4.5% (active); in the assay on OVCAR-8 ovarian, 13.4%; in the assay on OVCAR-5 ovarian it was -14.4% (active); in the assay on OVCAR-4 ovarian, 13.4%; in the assay on SK-OV-3 ovarian, 26.8%; with IGROV1 ovarian it was 3.59% (active). For the same compound, the growth in the assay on OVCAR-3 ovarian is 24.1%; with HS 578T breast, -0.689% (active); in the assay with NCI/ADR-RES ovarian, 4.58% (active); with T-47D breast, -0.573% (active); in the assay on BT-549 breast, -20.6% (active); with MDA-MB-435 melanoma, 16.8%. Further, the growth was 9.67% (active) in the assay on SW-620 colon; 1.42% (active) with MCF7 breast; 27.6% in the assay on HCT-116 colon; -5.81% (active) with HCC-2998 colon; 4.28% (active) in the assay with KM12 colon.
As to `CC1(c2ccccc2)NC(=O)N(CC(=O)Nc2ccc(C(=O)/C=C/c3ccc(Br)cc3)cc2)C1=O` (centres undefined), the growth is 15.5% in the assay on SR leukemia; 41.3% in the assay with OVCAR-8 ovarian; 43.3% with OVCAR-4 ovarian; 94.3% with SK-OV-3 ovarian; 61.6% in the assay with IGROV1 ovarian; 27.4% with OVCAR-3 ovarian. Moreover, the growth with HS 578T breast was 53.4%; in the assay with NCI/ADR-RES ovarian, 79.8%; in the assay on T-47D breast, 14.3%; with BT-549 breast, 25.4%; in the assay with MDA-MB-435 melanoma it was -44% (active); with SW-620 colon, 32.7%. Further, the growth with MCF7 breast is -42.6% (active); in the assay on HCT-116 colon it was -69.7% (active); in the assay with HCC-2998 colon it was 10.5%; in the assay on KM12 colon it was -27.8% (active); in the assay with MDA-MB-468 breast it was -8.76% (active).
